The results in this text go back to PubChem BioAssay AID1347385 (Zoeller Lab, School of Medicine, Boston University, 2020).

About 85 (0.4%) of roughly 20,000 compounds were called active.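 Rule for the calls: active = cell survival signal 2 SD away from solvent-only control wells, confirmed on one or two retests; inactive = the rest.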 The full list was thinned out, with actives kept by preference.

The nature of the assay: compounds reducing fatty acid uptake into lipids – ZR-82 cells, Enamine library, screen 3, primary screen (AID 1347385).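 Note: 3 h compound exposure then viability read about one day after UV.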 As to conditions: ZR-82 CHO cells, pyrene fatty acid UV survival, CellTiter Blue, peroxisome-deficient CHO-K1 mutant line, plus DGAT-1, DGAT-2 and ACAT inhibitors; at 10 µM unless noted. A general note: The colour change of resazurin is a common sign of viable cells or microbes.
With `O=S1(=O)N=C(N2CCC(c3nc4ccccc4o3)CC2)c2ccccc21`, the outcome was inactive.
To `Cn1c(C(F)(F)F)nn(CN2CCN(c3cccc(C(F)(F)F)c3)CC2)c1=S` belongs “inactive”; to `FC(F)(F)C(=NCc1ccco1)NC1(C(Cl)(Cl)Cl)Oc2ccccc2O1`, “inactive”.
Next, `C=CCN1C(=O)/C(=C/c2c(NC3CC(C)(C)NC(C)(C)C3)nc3ccc(C)cn3c2=O)SC1=S`: “inactive”; `NC(CSC12CC3CC(CC(C3)C1)C2)C(=O)O` (centres undefined): “inactive”.
To `C=CCn1c(SCc2c(C)noc2C)nc2sc3c(c2c1=O)CCC(C)C3` (centres undefined) belongs “inactive”; to `CC(C)(C)NC(=O)NC(=O)COC(=O)C1(C)CC1(Cl)Cl` (centres undefined), “inactive”; to `O=C(O)CCN1C(=O)C2CC=CCC2C1=O` (centres undefined), “inactive”.
As for `Cc1ccc(-c2csc3nc(CSc4nnnn4C)[nH]c(=O)c23)s1`, the outcome was inactive.
Next, `c1ccc(OCc2nc(-c3ccccn3)n[nH]2)cc1`: “inactive”.
To `CCOC(=O)c1c(C)[nH]c(C(=O)OCC(=O)C(C)(C)C)c1C` belongs “inactive”; to `O=C(COC(=O)Cn1cc(C(F)(F)F)ccc1=O)NC(=O)NC1CCCC1`, “inactive”.
Turning to `Cn1/c(=N/N=C/C(Cl)=C/c2ccccc2)sc2ccccc21`, the outcome is “inactive [setting not given]”.
Next, `NC1=NC(=O)/C(=C\c2ccc3c(c2)OCO3)S1`: “inactive”; `COc1ccc(-c2noc(CSc3ncccn3)n2)cc1OC`: “inactive”; `S=C(N=P(c1ccccc1)(N1CCOCC1)N1CCOCC1)NCc1cn2ccccc2n1`: “inactive”.
Next, `COc1ccccc1OCCOCCOc1ccccc1OC`: “inactive”; `CCCSc1nsc(N)n1`: “inactive”.
To `CCCCn1c(N)c(N(CC)C(=O)/C=C/c2ccco2)c(=O)[nH]c1=O` belongs “inactive”.
As for `CN(C)/N=C/C=C1\CCC/C(=C\c2cc(Br)cs2)C1=O`, the outcome is “inactive [setting not given]”.
To `Fc1ccc(-n2c(-c3ccc(Cl)cc3Cl)n[nH]c2=S)cc1Cl` belongs “inactive”.
To `O=S1(=O)CCC(NS(=O)(=O)c2ccc(Cl)c(Cl)c2)C1` (centres undefined) belongs “inactive”; to `O=C(O)c1sc2cc(F)ccc2c1Cl`, “inactive”; to `Cc1cc(C)nc(N/N=C/c2ccncc2)n1`, “inactive [setting not given]”.
To `O=S(=O)(c1ccc(Cl)c(N=C2SCCN2C2CCCCC2)c1)N1CCOCC1` belongs “inactive”.
Take `C#CCN=Cc1c(O)n(CCOC)c(=S)[nH]c1=O`: the outcome was inactive.
For the compound `O=C1OCC(CO)(CO)N=C1NNc1ccc(I)cc1`, the outcome was inactive.
Take `S=C(NCC1CCCO1)NNc1ncnc2sc3c(c12)CCCC3` (centres undefined): the outcome was inactive.
To `O=c1cc(COc2cc(Cl)c(Cl)cc2Cl)nc2ccc(Br)cn12` belongs “inactive”; to `O=S(=O)(Nc1ncccn1)c1ccc(NC(=S)Nc2cccnc2)cc1`, “inactive”.
As to `COC(=O)C(C)N` (centres undefined), the result was inactive.
Next, `CCN(CC)c1ccc([P+](CC)(c2ccc(N(CC)CC)cc2)c2ccc(N(CC)CC)cc2)cc1`: “inactive”; `O=C(CN1C(=O)NC2(CCCC2)C1=O)NC1CCSc2ccc(F)cc21` (centres undefined): “inactive”.
To `O=P1(Nc2cc(C(F)(F)F)ccc2Cl)C=C(c2ccccc2)OC(c2ccccc2)=C1` belongs “inactive”.
Next, `CCSc1nnc(SCC(=O)c2c(N)n(CC(C)C)c(=O)n(C)c2=O)s1`: “inactive”.
Turning to `CC(N=C1NS(=O)(=O)c2ccccc21)C(=O)OC1CCOC1=O` (centres undefined), the outcome was inactive.
As to `Cc1cc(NC(=O)Cn2c(=O)/c(=C\c3ccc(C)s3)s/c2=C\C(=O)C(C)(C)C)no1`, the result was inactive.
To `CC1CNC(=O)NC1=O` (centres undefined) belongs “inactive”; to `Brc1ccc2nc(-n3nc4ccccc4n3)nc(-c3ccccc3)c2c1`, “inactive”.
To `Cc1cc(C)nc(SCc2cn3c(C)cc(C)nc3n2)n1` belongs “inactive”; to `CCNc1n[nH]c(=S)s1`, “inactive”.
In the case of `O=c1c(Cl)c(N2CCCC2)cnn1-c1ccccc1`, the outcome was inactive.
With `NC(=O)NCCCC(=O)O`, the result was inactive.
Consider `c1ccc2c(c1)OCCOCCOCCOc1ccccc1OCCOCCO2`, for which the result was inactive.
Next, `O=[N+]([O-])c1ccc2[nH]c(O)c(N=Nc3ccc(C(F)(F)F)cc3[N+](=O)[O-])c2c1`: “inactive”; `Nc1scc[n+]1Cc1cccc2cccnc12`: “inactive”; `Cn1nnc2c(=O)[nH]cc([N+](=O)[O-])c21`: “inactive”.
Next, `c1ccc(CCc2nc(-c3ccncc3)no2)cc1`: “inactive”.
Next, `S=c1n(CN2CCOCC2)nc(Cc2cccs2)n1C1CCCCC1`: “inactive”; `CN(C1CCCCC1)S(=O)(=O)c1ccc2c(c1)OCCCO2`: “inactive”.
Consider `CC1CCC2(CC1)NC(=O)N(CC1CC1(Cl)Cl)C2=O` (centres undefined), for which the outcome was inactive.
To `CCOC(=O)Cc1n[nH]c(=S)n1C1CCCC1` belongs “inactive”.
With `C=CCOc1c(Cl)cc(S(=O)(=O)c2cc(Cl)c(O)c(Cl)c2)cc1Cl`, the result was inactive.
Next, `O=C1NNS(=O)(=O)c2ccccc21`: “inactive”; `CCNC(=S)N1CCN(S(=O)(=O)c2ccc(Cl)s2)CC1`: “inactive”; `O=[N+]([O-])c1ccc(N=P(c2cccc3ccccc23)(c2cccc3ccccc23)N2CCOCC2)c(Br)c1`: “inactive”.
To `Clc1ccc(Cl)c(-c2ccc(-c3ncc(-c4cccs4)o3)o2)c1` belongs “inactive”; to `CC(C)(C)C1CCC(C(=O)OCC(=O)c2ccc(Cl)s2)CC1` (centres undefined), “inactive”; to `O=C(NC(O)C(Cl)(Cl)Cl)C12CC3CC(CC(C3)C1)C2` (centres undefined), “inactive”.
To `COc1ccc(C2=CC(c3ccc(OC)cc3)n3nnnc3N2)cc1` (centres undefined) belongs “inactive”; to `FC(F)Sc1nc(-c2ccc(Br)cc2)nc2ccccc12`, “inactive”; to `COC(CNc1ncnc2sc3c(c12)CCC3)OC`, “inactive”.
On to `C=CCNS(=O)(=O)c1ccc2c(c1)OCCO2`, for which the outcome was inactive.
For `Cc1ccc(C)c(C2C3=C(CC(C)(C)CC3=O)Nc3nc(-c4cccnc4)nn32)c1` (centres undefined), the result was inactive.
Take `Clc1cc(Cl)c(N/N=C/c2cn(-c3ccccc3)nc2-c2cc3ccccc3o2)c(Cl)c1`: the outcome was “inactive [setting not given]”.
As to `O=[N+]([O-])c1cc(S(=O)(=O)Nc2ccc(Cl)c(S(=O)(=O)N3CCOCC3)c2)ccc1Cl`, the outcome was inactive.
To `CC1=C(C(C)C)Nc2nnnn2C1c1ccc(Br)cc1` (centres undefined) belongs “inactive”; to `O=C1NC(c2ccc3c(c2)OCO3)C(C(=O)c2ccccc2)C(O)(C(F)(F)F)N1` (centres undefined), “inactive”; to `COc1ccc(OCCN2CCN(C(=N)N)CC2)cc1`, “inactive”.
`COc1cc(S(=O)(=O)n2c([N+](=O)[O-])cnc2C)ccc1Br`: the result was inactive.
`Brc1ccccc1C1N=C(c2ccccc2)NO1` (centres undefined): the outcome was inactive.
To `O=C(COC(=O)CCNC(=O)NC12CC3CC(CC(C3)C1)C2)NCC(F)(F)F` belongs “inactive”; to `Cc1cc(-c2csc(N)n2)c(C)c(C)c1C`, “inactive”.
Next, `O=S1(=O)CCC(NC2CCCCC2)C1` (centres undefined): “inactive”; `CC(=O)c1c(C)[nH]c(C(=O)OCC(=O)c2cc(C)n(CC3CCCO3)c2C)c1C` (centres undefined): “inactive”.
To `O=C(NC1=NCCS1)C1CC2CCCC(C1)C2=O` (centres undefined) belongs “inactive”; to `FC(F)Oc1ccc(C2Oc3ccccc3C3CC(c4ccccc4)=NN32)cc1` (centres undefined), “inactive”; to `O=c1c(-c2cc3ccccc3o2)coc2ccccc12`, “inactive”.
With `O=[N+]([O-])c1cc(CN2CCOCC2)c2c(c1)OCOC2`, the outcome was inactive.
To `Clc1ccccc1C1Oc2ccccc2C2CC(c3ccc4c(c3)OCCO4)=NN21` (centres undefined) belongs “inactive”; to `O=C1CN(Cc2csc(-c3cccs3)n2)CCN1`, “inactive”; to `O=S(=O)(Nc1cc(S(=O)(=O)N2CCOCC2)ccc1N1CCCC1)c1cccs1`, “inactive”.
To `Fc1ccc(Cn2c3[n+](c4ccc(C(F)(F)F)cc42)CCCCC3)cc1` belongs “inactive”; to `O=C1CCC(C(=O)OCC(=O)c2ccc(Br)s2)=NN1`, “inactive”; to `COCCNC(=O)NC(=O)N(C1CCCCC1)S(C)(=O)=O`, “inactive”.
Next, `Nc1nnc(SCC(=O)O)s1`: “inactive”; `Cc1ccc(C)n1-n1c(C)nc2sc3c(c2c1=O)CCCC3`: “inactive”; `Cn1cc(-c2nn(-c3ccccc3)cc2/C=N/NC(N)=S)c2ccccc21`: “inactive [setting not given]”.
With `Cc1cc(C)c(C)c(S(=O)(=O)N(C)C2CCS(=O)(=O)C2)c1C` (centres undefined), the result was inactive.
Take `CCOC(=O)c1c(-c2ccc(C)o2)csc1N=Cc1c(O)[nH]c(=S)[nH]c1=O`: the outcome was inactive.
Next, `O=[N+]([O-])c1ccc(NC(=S)N=C2c3ccccc3CN2c2ccc(Cl)cc2)cc1`: “inactive”.
In the case of `COc1cc(NC(=S)Nc2ccc(SC(F)F)cc2)cc(OC)c1OC`, the result was inactive.
Next, `Cc1noc(C)c1S(=O)(=O)Nc1ccc(NS(=O)(=O)c2ccc3c(c2)OCCCO3)cc1`: “inactive”.
Next, `O=C(COc1ncnc2sc3c(c12)CCC3)c1ccc(Cl)s1`: “inactive”.
